Bioassay records: PubChem, several laboratories
p47phox inh – p47phox (human) inhibition; P14598; AID 1274; inhibition, % at 24.7 µM; p47phox/p22phox peptide binding, fluorescence polarization, 2 h; 0.53% of 220,000 active;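 active = inhibition above about 30%, limit read from the data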
14-3-3 Bad PPI – disrupts binding of bovine 14-3-3 zeta to phospho-Bad peptide; P63103; AID 781; TR-FRET 14-3-3zeta/Dy647-pBad peptide displacement, 1 h; inhibition, % at 21.7 µM; 0.71% of 220,000 active;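 active = inhibition above about 70%, limit read from the data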
Target sequence (P63103 whole entry, looked up): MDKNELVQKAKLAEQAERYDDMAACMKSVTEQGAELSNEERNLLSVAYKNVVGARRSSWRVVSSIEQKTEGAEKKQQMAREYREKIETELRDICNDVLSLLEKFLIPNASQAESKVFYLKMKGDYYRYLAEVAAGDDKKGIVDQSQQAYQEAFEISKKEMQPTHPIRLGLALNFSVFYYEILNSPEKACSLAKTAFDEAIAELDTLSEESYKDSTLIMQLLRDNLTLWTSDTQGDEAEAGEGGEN
Mcl1-Bid inh – disrupts binding of human Mcl-1 to Bid peptide | Q07820 | TR-FRET Mcl-1/Bid-Dy647 peptide binding, 1536-well | inhibition, % at 21.7 µM | 0.97% of 220,000 active | AID 1021;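 active = compounds that cut the binding signal by more than half at the single screening dose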;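 also: His-tagged Mcl-1 with europium anti-His antibody binding Bid BH3 peptide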
Target sequence (Q07820 whole entry, looked up): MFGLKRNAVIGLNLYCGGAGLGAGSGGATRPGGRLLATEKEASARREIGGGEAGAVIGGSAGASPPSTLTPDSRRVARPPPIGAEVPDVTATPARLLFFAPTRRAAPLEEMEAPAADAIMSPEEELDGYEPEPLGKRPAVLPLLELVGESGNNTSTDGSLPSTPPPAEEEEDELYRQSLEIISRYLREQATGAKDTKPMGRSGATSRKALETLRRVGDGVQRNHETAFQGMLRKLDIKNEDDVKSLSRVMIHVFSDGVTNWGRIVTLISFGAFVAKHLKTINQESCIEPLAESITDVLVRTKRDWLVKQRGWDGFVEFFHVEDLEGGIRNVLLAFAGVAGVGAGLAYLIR
Bim-Mcl-1 – inhibitors of Bim-Mcl-1 interaction, human; 0.1% of 190,000 active; inhibition, % at 10 µM; Bead-based flow cytometry, Bim peptide-Mcl-1 binding; in the data active = inhibition above about 40%
Mcl1 Noxa PPI – disrupts binding of human Mcl-1 to Noxa peptide; inhibition, % at 21.7 µM; AID 1022; 1.5% of 220,000 active; TR-FRET Mcl-1/Noxa peptide binding, 2 h;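 active = compounds that cut the protein-peptide binding signal by more than 50% relative to plate controls in a single-dose test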;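 also: His-tagged Mcl-1 with rhodamine Noxa BH3 peptide and terbium anti-His antibody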
m-calpain inh – blocks pig calpain II enzyme activity. purified calpain II, fluorogenic peptide substrate, 30 min. inhibition, % at 16 µM. 0.37% of 220,000 active. AID 1236;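 active = inhibition above about 50%, limit read from the data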
Numbers stand for hits; i = inactive; nt = no result given; + = active, no number; [ ] = dose if it differs, or a comment. Rows were chosen to be rich in hits. Some 3.4% of all compounds tested hit in one or more screens of this group.

SMILES	p47phox inh	14-3-3 Bad PPI	Mcl1-Bid inh	Bim-Mcl-1	Mcl1 Noxa PPI	m-calpain inh
O=C1c2ccccc2C(=O)N1CCCCN(C(=O)c1ccco1)c1ccc(Cl)cc1	i	i	i	i	i	i
Cc1nn(CC(=O)Nc2ccc3c(c2)nc2n3CCOC2)c(=O)c2ccccc12	i	i	i	i	i	i
Cn1nnnc1SCC(=O)C(C)(C)C	i	i	i	i	i	i
O=C(NCC1COc2ccccc2O1)C1CCN(S(=O)(=O)c2cccc3nsnc23)CC1 (stereo unspecified)	i	84.7	i	i	i	i
Cc1ccc(-c2cc(-c3ccc(F)cc3)c(C#N)c(N)n2)o1	i	i	i	i	i	i
COc1ccc(C(=O)Nc2cc(C)on2)cc1S(=O)(=O)N1CC(c2ccccc2)CC1=O (stereo unspecified)	i	90	i	i	i	i
Cc1ccc(Nc2nc(-c3ccc(S(=O)(=O)N4CCOCC4)cc3)cs2)cc1Cl	i	i	i	i	i	60
Cc1ccc(NS(=O)(=O)c2cc([N+](=O)[O-])ccc2NNC(=S)Nc2cc(C)ccc2C)c(C)c1	i	i	i	i	i	i
Cc1ccc(/C=c2\sc3nc(-c4ccccc4Br)nn3c2=O)o1	i	i	62	i	79	i
O=C(NCc1nc2ccccc2[nH]1)C1CCCCC1	77.6	i	i	i	i	i
Cc1ccc2nc(/C(C#N)=C\c3ccc(Oc4ccc([N+](=O)[O-])cn4)cc3)[nH]c2c1	i	i	i	i	i	i
Cc1ccc(-c2nc3s/c(=C\c4ccco4)c(=O)n3n2)cc1	i	i	i	i	52	i
Cc1cc(C)c2c3c(oc2n1)C(=O)N(c1cccc(Cl)c1)CC(=O)N3	i	i	i	nt	i	i
Cc1cc(N2CCN(c3ccccn3)CC2)n2cc(-c3ccccc3)nc2n1	i	i	i	i	i	i
COc1ccc(OC)c(/C=N/NC(=O)c2cc(-c3ccc(C)o3)nc3ccccc23)c1	+	i	i	i	i	i
CCOC(=O)C1=C(C)Nc2ccccc2N=C1NC(=O)c1ccc(Cl)c(S(=O)(=O)N2CCCC2)c1	i	i	i	i	i	i
CCOC(=O)N1CCN(Cc2ccccc2Cl)CC1	i	75	i	i	i	i
CC(=O)Nc1ccc(C2=NNC(=Nc3cccc(S(=O)(=O)N(C)C)c3)SC2)cc1	i	i	i	i	96.5	i
Cc1ccc(C(=O)NCCCn2ccnc2)o1	i	i	62	i	i	i
O=C(COc1ccccc1)NN1C(=O)CSC1=S	i	i	i	i	i	i
CCc1cc2c(=O)nc3n(c2s1)Cc1ccccc1/C3=C(/O)c1ccccc1Cl	73.9	i	i	i	i	i
CCOc1cc(/C=N/NC(=O)c2cccnc2)ccc1OCC(=O)N(C)C	i	i	i	i	i	i
Cc1ccc(N2C(=O)CC(N3CCN/C3=C3\CC/C(=C\c4ccccc4)C3=O)C2=O)cc1 (stereo unspecified)	i	i	i	i	i	i
OC(COCC1COc2ccccc2O1)CN1CCc2ccccc2C1 (stereo unspecified)	i	i	i	i	i	i
O=C(Nc1nccs1)c1cc2c(s1)-c1ccccc1OC2	i	i	i	i	i	i
SMILES	p47phox inh	14-3-3 Bad PPI	Mcl1-Bid inh	Bim-Mcl-1	Mcl1 Noxa PPI	m-calpain inh
Cc1onc(-c2c(Cl)cccc2Cl)c1CO/N=C(\C#N)c1c(Cl)cccc1Cl	i	i	i	nt	i	i
FC(F)(F)c1cccc(NCc2n[nH]c(=S)n2C2CCCCC2)c1	i	i	i	i	i	56
CCOC(=O)c1sc(/N=C/c2ccc(O)cc2O)cc1C	i	i	i	i	57	i
COc1ccc(N2C(=O)C3[C@@H](C2=O)C2(Cl)C(Cl)=C(Cl)C3(Cl)C2(OC)OC)cc1 (stereo partly specified)	i	i	i	i	i	i
O=S(=O)(Nc1cccc(-c2cn3ccsc3n2)c1)c1ccc(F)cc1	i	i	98	i	i	i
CC1CCCC(NC(=O)COC(=O)c2ccccc2NC(=O)c2ccco2)C1C (stereo unspecified)	i	i	i	i	i	i
O=C(CS(=O)CC(=O)N(c1ccccc1)C(C(=O)NC1CCCCC1)c1ccco1)Nc1ccc(F)cc1 (stereo unspecified)	i	i	i	i	i	i
Oc1ccc(/C=C/c2cnccn2)cc1	i	i	i	nt	i	i
O=C(NC(Cc1c[nH]c2ccccc12)C(=O)O)c1ccccc1 (stereo unspecified)	i	i	i	i	i	i
Cc1ccc2nc(/C(C#N)=C\c3ccc([N+](=O)[O-])o3)[nH]c2c1	i	i	52	i	66	i
O=C(COc1ccc(S(=O)(=O)Nc2ccccc2)cc1)NCc1cccnc1	i	i	i	i	i	i
NC1=NC(=O)/C(=C\c2ccco2)S1	i	i	i	nt	56.9	i
CCn1cc(C(=O)NCc2cccs2)c(=O)c2cc(S(=O)(=O)N3CCOCC3)ccc21	i	i	51.1	nt	i	i
COc1cccc(/C=C(/C(=O)OCC(=O)NC2CCCC(C)C2C)c2ccccc2)c1 (stereo unspecified)	i	i	i	i	i	55.7
COc1cnn(-c2ccccc2)c(=O)c1SCc1ccc(Cl)cc1Cl	i	i	i	i	85	i
CC1CCCCC12NC(=O)N(CC(=O)Nc1sc3c(c1C(N)=O)CCC3)C2=O (stereo unspecified)	i	i	i	i	82.3	i
CC(C)n1c(=S)[nH]c2scc(-c3cccs3)c2c1=O	i	i	i	nt	73.1	59.5
CSc1nn2cc(CCN3CCOCC3)c(-c3ccc(F)cc3)nc2c1C#N	i	i	i	i	i	i
O=c1nc2s/c(=C\c3ccco3)c(=O)n2nc1Cc1ccc(F)cc1	i	i	i	i	65	i
O=C(CN1C(=O)S/C(=C/c2cccnc2)C1=O)N1CCOCC1	i	i	i	i	i	i
COc1cccc(-n2c(SCc3cc(=O)oc4cc(O)c(O)cc34)nc3ccccc3c2=O)c1	i	i	i	i	100.3	i
Cc1c(C(=O)NCc2ccccn2)oc2ccc(S(=O)(=O)N3CCOCC3)cc12	50.4	i	i	i	i	i
CC(C)N(C)CCOC(=O)/C=C/c1ccccc1	37.6	i	i	i	i	i
O=C(NC1CCCC1)C(=O)N(c1ccccc1F)C(C(=O)NCC1CCCO1)c1cccs1 (stereo unspecified)	i	i	i	i	i	i
CCCC(c1nnnn1Cc1ccc(OC)cc1)N1CCC(C(N)=O)CC1 (stereo unspecified)	i	75	i	i	i	i
SMILES	p47phox inh	14-3-3 Bad PPI	Mcl1-Bid inh	Bim-Mcl-1	Mcl1 Noxa PPI	m-calpain inh
Cc1ccccc1NCC(=O)N/N=C/C(Br)=C/c1ccccc1	i	i	90.0	i	i	i
CC(C)Cn1c(=O)c2c(nc3n2CCCN3CCc2ccccc2)n(C)c1=O	i	i	i	i	i	i
O=C(c1cccnc1)C1CCCN(Cc2nc(Cc3ccccc3)no2)C1 (stereo unspecified)	i	i	i	i	i	i
Cc1ccc(NC(=O)Cn2c(=O)n(CCCCC(=O)NCc3ccco3)c(=O)c3ccccc32)cc1	i	i	i	i	i	i
Cn1cccc1CNCc1ccccc1Cl	i	i	i	i	i	i
COCCCNCCCCOc1ccc(Br)cc1C	41.1	i	i	i	i	i
COc1ccc(C(=O)N[C@H](C(=O)OCc2cc(=O)oc3cc(C)ccc23)C(C)C)cc1	i	i	i	i	i	i
